In PubChem BioAssay (NCI) one finds growth data, which are given here for 40 compounds.

About 83,000 compounds went through this panel and 20% of them were active in at least one assay; those are over-represented in the sample as a whole.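 Testing used 96-well plates and a 48-hour single-concentration exposure. Example: -40 means 40% of the starting cells died.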 Values without a mark were called inactive. Active and inactive are the calls of the source.

This experiment has as its system EKVX NSCLC. Description: NCI-60 one-dose screen, 48 h (100 = growth as untreated, 0 = no growth, -100 = all killed). Particulars: 10 µM unless noted. How it is done:
Growth inhibition of the EKVX human Non-Small Cell Lung tumor cell line is measured as a screen for anti-cancer activity. Cells are grown in 96 well plates and exposed to the test compound for 48 hours. Compounds are tested at a single concentration, which is 10^-5 M for most compounds. The reported endpoint is percent growth (GI% or GIPRCNT), where numbers from 0 - 100% represent growth inhibition, and numbers from -100% - 0 represent cell death. For example, a value of 40 represents 60% growth inhibition. A value of 0 means no net growth occurred over the course of the experiment. A value of -40 indicates 40% of cells at the beginning of the experiment died by the end of the experiment. A value of -100 means all cells are dead at the end of the experiment.
NCI-60 Human Tumor Cell Lines Screen was performed using the standard one-dose NCI protocol, which is described in more detail at https://dtp.cancer.gov/discovery_development/nci-60/default.htm.
Compounds with GIPRCNT values below 10 were considered active. Activity score was based on GIPRCNT using the following formula: […]
Score is 0 for GIPRCNT values of 100 or above, 50 for GIPRCNT values of 0, and 100 for GIPRCNT values of -100.
`CC(C)(C)c1ccc(O)c(-c2ccccc2)c1`: the growth was 103%.

For the compound `O=C1C(=O)c2cc([N+](=O)[O-])ccc2-c2ccccc21`, the growth was -88.8% (active).

Consider `Cc1ccc(/C=C2\CNC/C(=C\c3ccc(C)cc3)C2=O)cc1`, for which the growth was -67.4% (active).

With `CCCCCCCCCCCCCCCc1ccc(C(=O)C[n+]2ccccc2)cc1`, the growth was -51.6% (active).

Turning to `CCCCCCCCCCCC[N+]1(CCCCCCCCCCCC)CCCC(C)C1` (stereo not given), the growth was -51.7% (active).

On to `Cc1oc2c(C)c3oc(=O)cc(C)c3cc2c1CCl`, for which the growth is 68.4%.

In the case of `CCCCCCCCc1cc(Cl)c(O)c(Cl)c1`, the growth was 98.9%.

For the compound `CC(/C=N/NC(N)=S)Cc1ccc(C(C)C)cc1` (stereo not given), the growth is 80.5%.

In the case of `CCCCCCCCCCCC1N=C(N)N=C(N)N1c1cccc(Br)c1` (stereo not given), the growth is 43.2%.

For `Cc1cc2nc(CC(=O)c3ccncc3)c(=O)[nH]c2cc1C`, the growth was 56.1%.

Regarding `OC(Cc1cc(CC(O)(C(F)(F)F)C(F)(F)F)nc(CC(O)(C(F)(F)F)C(F)(F)F)c1)(C(F)(F)F)C(F)(F)F`, the growth was 16%.

On to `CCC1CCCCN1C(=S)N/N=C(\C)c1ccccn1` (stereo not given), for which the growth was 10.9%.

Take `N#C/C(=N\Nc1ccc(Cl)cc1)C(=O)C1CC1`: the growth was 32.2%.

`CN(C)c1ccc(/C=C/c2sc3ccc4ccccc4c3[n+]2C)cc1`: the growth is -13.6% (active).

Turning to `CCOc1ccc(Nc2nc3c(s2)C(=O)c2ccccc2C3=O)cc1`, the growth is 96.4%.

For the compound `O=C1c2ccccc2Cc2cccc(Cl)c21`, the growth was 104%.

As to `Fc1ccc(NCCS)cc1`, the growth was 101%.

As for `NC(=S)N/N=C\c1nccc2c(N)cccc12`, the growth is 34.5%.

Take `CC(C)N=C(N)/N=C(\N)Nc1ccc2ccc3ccccc3c2c1`: the growth is -91.2% (active).

Regarding `O=[N+]([O-])c1ccc([I+]c2ccccc2)cc1`, the growth was -62.4% (active).

For the compound `CCN(CC)CC(O)CNc1ccc(NCC2CO2)c2c1C(=O)c1ccccc1C2=O` (stereo not given), the growth was 23.5%.

For the compound `Nc1cccc2cccc([N+](=O)[O-])c12`, the growth is 120%.

For `CCc1cnc2ccccc2c1/C=C/c1ccc(N(C)C)cc1`, the growth is 62.4%.

`CC(C)=C1C=C2CC[C@@H]3[C@](C)(CCC[C@@]3(C)C(=O)O)[C@H]2CC1`: the growth is 93.4%.

Consider `CCN1CCCC(Nc2cc(C)nc(/N=C(/N)Nc3ccc(Cl)c(Cl)c3)n2)C1` (stereo not given), for which the growth was 31.4%.

Turning to `CC(=O)OC1CC2CCC1(C)C2(C)C` (stereo not given), the growth was 102%.

Take `CCCCCCC1N=C(N)N=C(N)N1c1cccc(Cl)c1` (stereo not given): the growth is 76.8%.

On to `CCOC(=O)/C(=C\c1ccc2ccccc2c1)P(=O)(OCC)OCC`, for which the growth is 71%.

As to `O=C(/C=C/C(Cl)(Cl)Cl)Nc1ccc(Cl)cc1`, the growth is 94.2%.

Consider `O=[N+]([O-])CC(O)c1ccccc1` (stereo not given), for which the growth is 113%.

Turning to `CCOC(=O)c1c(C)[nH]c2ccc(O)cc12`, the growth is 98.3%.

With `CCCCCC[C@@H](O)C/C=C\CCCCCCCC(=O)OCCOC`, the growth is 79.1%.

Take `COc1cc(/C=C2\SC(=S)N(/C=C/c3nc4ccccc4[nH]c3=O)C2=O)cc(OC)c1OC`: the growth was 84.6%.

As to `CCC(C)C(N)C(=O)NC(CC(N)=O)C(=O)NC(CC(C)C)C(=O)NC(CCCCN)C(=O)NC(C)C(=O)NC(CC(C)C)C(=O)NC(C)C(=O)NC(C)C(=O)NC(CC(C)C)C(=O)NC(C)C(=O)NC(CCCCN)C(=O)NC(CCCCN)C(=O)NC(C(=O)NC(CC(C)C)C(N)=O)C(C)CC` (stereo not given), the growth is 91.2%.

With `CN(C)c1ccc2cc3c(cc2c1)Oc1ccccc1N3.[Cl][Zn][Cl]`, the growth is 89.9%.

As to `O=C1/C(=C\c2ccc([N+](=O)[O-])cc2)CS(=O)(=O)C/C1=C/c1ccc([N+](=O)[O-])cc1`, the growth is -63.4% (active).

In the case of `CC(C)Nc1ccc(Nc2ccc(NC(C)C)cc2)cc1`, the growth is 31.3%.

Turning to `Cc1nc(Sc2nc3ccc([N+](=O)[O-])cc3s2)sc1C`, the growth is 88.5%.

For `O=C1C=CC(=O)c2c(O)c(CO)c(CO)c(O)c21`, the growth is 105%.

Regarding `S=C(SSC(=S)N1CCOCC1)N1CCOCC1`, the growth was 95.3%.
